Source: the supplement of paper PMC9023506
Where a name gives a salt, the structure may show the parent alone.

Key:
Settings in all cases: 10 µM; exposure time: 3 h pre-incubation + 3 h imaging
[1] = test system: Danio rerio larvae (5 dpf); assay: activity during period 15 (no stimuli), difference vs DMSO (percentage points (treated minus DMSO)); higher = more of the behaviour than the DMSO vehicle control
Summary of the method: (§1)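 5-dpf wild-type zebrafish larvae in 96-well ProxiPlates were exposed to library drugs at 10 µM (diluted 1000× from DMSO stocks into egg water). There were 48 larvae per drug, exposed 3 h before and 3 h during imaging at 28.5 °C. Images taken every 6 s covered a 3-h program of rest, moving coloured lines and acoustic pulses, and an ImageJ macro scored movement and upper-half location. Each behaviour score is the treated-group mean minus the DMSO vehicle mean, in percentage points.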

[2] = test system: Danio rerio larvae (5 dpf); assay: optomotor response to blue moving lines, difference vs DMSO (percentage points (treated minus DMSO)); higher = more of the behaviour than the DMSO vehicle control
Summary of the method: as §1

[3] = test system: Danio rerio larvae (5 dpf); assay: startle response to 20-s acoustic pulses, difference vs DMSO (percentage points (treated minus DMSO)); higher = more of the behaviour than the DMSO vehicle control
Summary of the method: as §1

[4] = test system: Danio rerio larvae (5 dpf); assay: habituation to 1-s acoustic pulses, difference vs DMSO (percentage points (treated minus DMSO)); higher = more of the behaviour than the DMSO vehicle control
Summary of the method: as §1

[5] = test system: Danio rerio larvae (5 dpf); assay: optomotor response to green moving lines, difference vs DMSO (percentage points (treated minus DMSO)); higher = more of the behaviour than the DMSO vehicle control
Summary of the method: as §1

[6] = test system: Danio rerio larvae (5 dpf); assay: optomotor response to fast red moving lines, difference vs DMSO (percentage points (treated minus DMSO)); higher = more of the behaviour than the DMSO vehicle control
Summary of the method: as §1

[7] = test system: Danio rerio larvae (5 dpf); assay: excitability to 1-s acoustic pulses, difference vs DMSO (percentage points (treated minus DMSO)); higher = more of the behaviour than the DMSO vehicle control
Summary of the method: as §1

`OC(CNCC(O)C1CCc2cc(F)ccc2O1)C1CCc2cc(F)ccc2O1` (centres undefined) [Nebivolol hydrochloride] was tested, and the “activity during period 15” value [1] was 14, the “optomotor response to blue moving lines” value [2] was -16.6 and the “startle response to 20-s acoustic pulses” value [3] was -6.21.
In the case of `CC(C)[C@H]1CC[C@H](C(=O)N[C@H](Cc2ccccc2)C(=O)O)CC1` [Nateglinide], the “activity during period 15” value [1] was -0.384.
With `COc1ccc(-c2ccc3cc(C(=O)O)ccc3c2)cc1C12CC3CC(CC(C3)C1)C2` [Adapalene] the “habituation to 1-s acoustic pulses” value [4] was 2.52, the “optomotor response to green moving lines” value [5] was -2.82 and the optomotor response [6] was -11.7.
`C/C(O)=C(\C#N)C(=O)Nc1ccc(C(F)(F)F)cc1` [Teriflunomide] was tested, and the “habituation to 1-s acoustic pulses” value [4] was -1.26, the “excitability to 1-s acoustic pulses” value [7] was 10.6 and the “optomotor response to blue moving lines” value [2] was -8.25.
`CC(C)c1nc(N(C)S(C)(=O)=O)nc(-c2ccc(F)cc2)c1/C=C/[C@@H](O)C[C@@H](O)CC(=O)O` [Rosuvastatin calcium] was tested, and the “excitability to 1-s acoustic pulses” value [7] was -0.497, the “optomotor response to blue moving lines” value [2] was 10.7 and the “optomotor response to green moving lines” value [5] was 2.28. It also gave an optomotor response [6] of 11.1.
With `Nc1cc(N2CCCCC2)nc(N)[n+]1[O-]` [Minoxidil] the “habituation to 1-s acoustic pulses” value [4] was 5.2, the “optomotor response to green moving lines” value [5] was -7.05 and the “startle response to 20-s acoustic pulses” value [3] was -2.65.
With `Cc1cc2c(s1)Nc1ccccc1N=C2N1CCN(C)CC1` [Olanzapine] the “habituation to 1-s acoustic pulses” value [4] was 0.145 and the “optomotor response to green moving lines” value [5] was 8.6.
In the case of `Nc1ccn([C@@H]2O[C@H](CO)[C@@H](O)C2(F)F)c(=O)n1` [Gemcitabine hydrochloride], the “optomotor response to blue moving lines” value [2] was 3.79 and the “startle response to 20-s acoustic pulses” value [3] was 3.92.
`CCN(Cc1ccncc1)C(=O)C(CO)c1ccccc1` (centres undefined) [Tropicamide] was tested, and the “excitability to 1-s acoustic pulses” value [7] was 0.232, the “activity during period 15” value [1] was 6.31 and the “startle response to 20-s acoustic pulses” value [3] was -8.17. For the same compound, the optomotor response [6] was -0.214.
`CCCCC1=NC2(CCCC2)C(=O)N1Cc1ccc(-c2ccccc2-c2nnn[nH]2)cc1` [Irbesartan] was tested, and the “optomotor response to green moving lines” value [5] was -19 and the optomotor response [6] was -14.6.
In the case of `CC(C)(C)NC(=O)[C@@H]1C[C@@H]2CCCC[C@@H]2CN1C[C@@H](O)[C@H](Cc1ccccc1)NC(=O)[C@H](CC(N)=O)NC(=O)c1ccc2ccccc2n1` [Saquinavir mesylate], the “optomotor response to green moving lines” value [5] was -3.04 and the optomotor response [6] was -8.88.
With `Brc1c(NC2=NCCN2)ccc2nccnc12` the “optomotor response to green moving lines” value [5] was 10.3 and the optomotor response [6] was 16.1.
In the case of `COc1cc2nc(N3CCN(C(=O)c4ccco4)CC3)nc(N)c2cc1OC` [Prazosin hydrochloride], the “habituation to 1-s acoustic pulses” value [4] was 0.4, the “excitability to 1-s acoustic pulses” value [7] was 13.5 and the “activity during period 15” value [1] was 1.78. For the same compound, the optomotor response [6] was 3.73.
With `CC(C)(C(=O)c1cccnc1)c1cccnc1` [Metyrapone] the “habituation to 1-s acoustic pulses” value [4] was -0.218, the “optomotor response to green moving lines” value [5] was -5.18 and the “startle response to 20-s acoustic pulses” value [3] was 3.51.
In the case of `O=C(NCC1CCCCN1)c1cc(OCC(F)(F)F)ccc1OCC(F)(F)F` (centres undefined) [Flecainide acetate], the “optomotor response to green moving lines” value [5] was 18.1 and the “startle response to 20-s acoustic pulses” value [3] was 1.77.
With `N#Cc1ccc(C(c2ccc(C#N)cc2)n2cncn2)cc1` [Letrozole] the “activity during period 15” value [1] was 0.514 and the optomotor response [6] was 4.75.
`CNCc1ccc(-c2[nH]c3cc(F)cc4c3c2CCNC4=O)cc1` [Rucaparib camsylate] was tested, and the “habituation to 1-s acoustic pulses” value [4] was 4.21, the “excitability to 1-s acoustic pulses” value [7] was 12.5 and the “activity during period 15” value [1] was -8.43. The “optomotor response to green moving lines” value [5] was 1.55.
For `CN1CCN2c3ncccc3Cc3ccccc3C2C1` (centres undefined) [Mirtazapine], the “excitability to 1-s acoustic pulses” value [7] was 0.878, the “activity during period 15” value [1] was 4.7 and the optomotor response [6] was -5.17.
With `CC(C)COCC(CN(Cc1ccccc1)c1ccccc1)N1CCCC1` (centres undefined) [Bepridil hydrochloride] the “activity during period 15” value [1] was 13.7 and the “optomotor response to green moving lines” value [5] was -2.16.
`CC(C)(C(=O)O)c1ccc(C(O)CCCN2CCC(C(O)(c3ccccc3)c3ccccc3)CC2)cc1` (centres undefined) [Fexofenadine hydrochloride] was tested, and the “habituation to 1-s acoustic pulses” value [4] was 0.783, the “excitability to 1-s acoustic pulses” value [7] was -6.48 and the “optomotor response to blue moving lines” value [2] was 4.47. For the same compound, the “startle response to 20-s acoustic pulses” value [3] was 4.
In the case of `CN(C)CCC[C@@]1(c2ccc(F)cc2)OCc2cc(C#N)ccc21` [Escitalopram oxalate], the “habituation to 1-s acoustic pulses” value [4] was -4.74 and the “optomotor response to blue moving lines” value [2] was 1.97.
With `Cc1nc(-c2ccc(OCC(C)C)c(C#N)c2)sc1C(=O)O` [Febuxostat] the “excitability to 1-s acoustic pulses” value [7] was -0.372 and the “startle response to 20-s acoustic pulses” value [3] was 2.71.
With `CN(C)CCc1c[nH]c2ccc(Cn3cncn3)cc12` [Rizatriptan benzoate] the “activity during period 15” value [1] was -3.72 and the “startle response to 20-s acoustic pulses” value [3] was 4.29.
`NS(=O)(=O)c1cc2c(cc1Cl)NC(C1CC3C=CC1C3)NS2(=O)=O` (centres undefined) [Cyclothiazide] showed an optomotor response [6] of -3.47.
With `CN(C)CCc1c[nH]c2ccc(C[C@H]3COC(=O)N3)cc12` [Zolmitriptan] the “habituation to 1-s acoustic pulses” value [4] was -1.85.
`CN(C)CC/C=C1/c2ccccc2COc2ccc(CC(=O)O)cc21` [Olopatadine hydrochloride] was tested, and the “habituation to 1-s acoustic pulses” value [4] was 0.997 and the “excitability to 1-s acoustic pulses” value [7] was 3.92.
For `C[C@H]1C[C@@H]2[C@H]([C@@H](O)C[C@@]3(C)[C@H]2CC[C@]3(O)C(=O)CO)[C@@]2(C)C=CC(=O)C=C12` [Methylprednisolone], the optomotor response [6] was -4.16.
With `COc1cc2nc(N3CCN(C(=O)C4COc5ccccc5O4)CC3)nc(N)c2cc1OC` (centres undefined) [Doxazosin mesylate] the “habituation to 1-s acoustic pulses” value [4] was -2.28.
For `O=c1n(CCCN2CCN(c3cccc(Cl)c3)CC2)nc2ccccn12` [Trazodone hydrochloride], the “habituation to 1-s acoustic pulses” value [4] was -10.7 and the “activity during period 15” value [1] was 1.62.
In the case of `C#C[C@]1(O)CC[C@H]2[C@@H]3CCC4=CC(=O)CC[C@@H]4[C@H]3CC[C@@]21CC` [Levonorgestrel], the “excitability to 1-s acoustic pulses” value [7] was 1.14.
Work on `CCCCCOC(=O)Nc1nc(=O)n([C@@H]2O[C@H](C)[C@@H](O)[C@H]2O)cc1F` [Capecitabine] yielded an optomotor response [6] of 5.07.
With `Cc1ccc(O)c([C@H](CCN(C(C)C)C(C)C)c2ccccc2)c1` [Tolterodine L-tartrate] the “activity during period 15” value [1] was 13.9 and the “startle response to 20-s acoustic pulses” value [3] was -5.76.
`Cc1ccc(-c2cc(C(F)(F)F)nn2-c2ccc(S(N)(=O)=O)cc2)cc1` [Celecoxib] was tested, and the “startle response to 20-s acoustic pulses” value [3] was -6.81.
For `C#CCN[C@@H]1CCc2ccccc21` [Rasagiline mesylate], the “excitability to 1-s acoustic pulses” value [7] was -3.66.
In the case of `COc1ccc(Cl)cc1C(=O)NCCc1ccc(S(=O)(=O)NC(=O)NC2CCCCC2)cc1` [Glibenclamide], the “excitability to 1-s acoustic pulses” value [7] was -0.0554 and the “startle response to 20-s acoustic pulses” value [3] was 6.49.
In the case of `O=C(O)c1cc(/N=N/c2ccc(S(=O)(=O)Nc3ccccn3)cc2)ccc1O` [Sulfasalazine], the “startle response to 20-s acoustic pulses” value [3] was -1.02.
`CCCCC(=O)N(Cc1ccc(-c2ccccc2-c2nnn[nH]2)cc1)[C@H](C(=O)O)C(C)C` [Valsartan] was tested, and the “habituation to 1-s acoustic pulses” value [4] was 2.82 and the “activity during period 15” value [1] was 9.35.
For `Clc1ccc(COC(Cn2ccnc2)c2ccc(Cl)cc2Cl)c(Cl)c1` (centres undefined) [Miconazole nitrate], the “activity during period 15” value [1] was -12.8 and the “startle response to 20-s acoustic pulses” value [3] was 4.56.
In the case of `C=CC(=O)N1CCC[C@@H](n2nc(-c3ccc(Oc4ccccc4)cc3)c3c(N)ncnc32)C1` [Ibrutinib], the “habituation to 1-s acoustic pulses” value [4] was -7.68 and the “excitability to 1-s acoustic pulses” value [7] was -2.71.
